CRE-bla Fsk – Cell signaling CRE-BLA (Fsk stim); CHO CRE-bla reporter (cAMP response element driving beta-lactamase), forskolin EC10, beta-lactamase ratio; Potency, µM (top dose mostly 38.2 µM), for the others: top-dose activity change, negative = inhibition, usual class: activators; 2.5% of 71,000 active; AID 662, 2007; active = well fitted activation curve with a large enough effect in the signal ratio, with a control signal flat, not every such curve was filed as active; inconclusive = small, poorly fitted or top-dose-only effect, or effect the other way, or a change in a side signal; the % refers to the signal ratio; note: % of control where 0% means no effect
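Forskolin analogue NKH 477 at EC10 stimulated CRE-driven beta-lactamase in CHO cells alongside compound dilution series. Beta-lactamase was measured with CCF4, excitation 405 nm, emission ratio 460/530 nm.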
HEK293 cAMP cs – qHTS Assay for Agonists of the Thyroid Stimulating Hormone Receptor: Activators of Intracellular cAMP Concentrations in Parental HEK 293 | parental HEK293 CNG cAMP sensor, membrane potential fluorescence | Potency, µM (doses to about 57.1 µM), for the others: top-dose activation, most hits filed as activators | 2.5% of 73,000 active; note: % of control where 0% means no effect; nearly all actives have a fitted effect of over 55% in size
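Parental HEK 293 cells stably expressing a modified CNG channel (no TSHR) report cAMP rise as membrane depolarization. Membrane potential dye with 100 uM RO 20-1724 was loaded for 60 min at room temperature, then compound added for 30 min; fluorescence read at 590 nm.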
TSHR ag – qHTS Assay for Agonists of the Thyroid Stimulating Hormone Receptor. Potency, µM (top dose mostly 57.1 µM), inactives show at the highest dose activation, usual class: activators. AID 926, 2007. HEK293-CNG-TSHR cells (CNG channel as cAMP sensor), membrane potential dye, cAMP. 0.48% of 73,000 active. Thyrotropin receptor (Homo sapiens), P16473; active = well fitted activation curve with a large enough effect in the main read-out, with a control signal flat, not every such curve was filed as active; inconclusive = small, poorly fitted or top-dose-only effect, or a change in a side signal; inactive = no such curve, though single readings can be large or run the other way; % of control where 0% means no effect;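 note: the control signal comes from parental cells without the receptor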
Target sequence (P16473 whole entry, looked up): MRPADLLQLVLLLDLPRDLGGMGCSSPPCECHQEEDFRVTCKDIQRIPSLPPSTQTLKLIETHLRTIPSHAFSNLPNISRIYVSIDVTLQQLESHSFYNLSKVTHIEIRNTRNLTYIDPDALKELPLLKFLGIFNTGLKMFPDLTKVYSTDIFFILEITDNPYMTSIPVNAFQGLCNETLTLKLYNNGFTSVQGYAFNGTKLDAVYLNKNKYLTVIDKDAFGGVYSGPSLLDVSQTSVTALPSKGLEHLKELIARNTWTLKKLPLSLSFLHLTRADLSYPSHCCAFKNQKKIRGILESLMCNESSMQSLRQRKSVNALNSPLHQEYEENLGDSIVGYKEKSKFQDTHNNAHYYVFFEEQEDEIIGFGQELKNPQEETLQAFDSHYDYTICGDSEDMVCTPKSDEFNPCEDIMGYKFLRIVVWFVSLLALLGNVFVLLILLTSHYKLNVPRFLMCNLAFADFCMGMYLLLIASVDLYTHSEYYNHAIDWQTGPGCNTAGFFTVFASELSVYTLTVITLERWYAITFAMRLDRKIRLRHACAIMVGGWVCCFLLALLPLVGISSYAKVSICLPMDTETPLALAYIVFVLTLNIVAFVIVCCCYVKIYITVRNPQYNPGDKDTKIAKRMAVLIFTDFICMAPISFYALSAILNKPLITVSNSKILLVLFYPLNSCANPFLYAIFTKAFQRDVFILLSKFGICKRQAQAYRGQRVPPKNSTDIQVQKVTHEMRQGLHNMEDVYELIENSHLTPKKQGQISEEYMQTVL
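HEK 293 cells stably expressing TSHR and a cAMP-gated CNG channel; parental CNG-only cells as counterscreen. Cells preloaded 60 min with membrane potential dye plus 100 uM RO 20-1724, then compound 30 min; fluorescence read at 590 nm.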
ERK AVP block – qHTS Assay for Inhibitors of the ERK Signaling Pathway using a Homogeneous Screening Assay | 0.99% of 72,000 active | HEK293-V1b, vasopressin-stimulated pERK AlphaScreen | AID 995, 2007 | Potency, µM (top dose mostly 57.5 µM), without a hit: at the highest dose activity, negative = inhibition, actives largely listed as inhibitors; note: % is set by controls: 0 for no effect and ±100 for the full control effect; nearly all actives have a fitted effect of over 55% in size
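HEK293 cells stably expressing V1b receptor, seeded overnight in 1% FBS, were treated with compounds for 30 min at 37C, then stimulated 5 min with 25 nM vasopressin; phospho-ERK read by AlphaScreen SureFire after lysis.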
Tau fil binding – qHTS Assay for Tau Filament Binding | Potency, µM (series often up to 57.1 µM), without a hit: top-dose activity change, negative = inhibition | recombinant tau filaments, thioflavin S fluorescence, 15 h; filaments grown with octadecylsulfate alongside compound | 2% of 71,000 active | Microtubule-associated protein tau (Homo sapiens), P10636 | AID 596, 2007;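 note: % is set by controls: 0 for no effect and ±100 for the full control effect; actives lower thioflavin S fluorescence by blocking filaments or displacing dye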
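His-tagged recombinant human tau (exons 2, 3, 10; 1 uM final) fibrillized with 30 uM sodium octadecylsulfate, 15 h at 37 C, in pH 7.4 HEPES buffer with 10 uM thioflavine S and 5 mM DTT. Reduced ThS fluorescence (450/510 nm) marks activity.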
* hit, by the source's call; i = inactive; ? = inconclusive; · = not tested or not shown; [ ] = another dose, or the depositor's remark. A selection: hits, their analogues and other compounds. The true share with any hit is near 7.6%. Unless noted, calls come from the whole dose curve; as a rule, active = well fitted curve in the direction sought with a large enough effect; inconclusive = small, poorly fitted or top-dose-only effect, or another doubt; inactive = no such curve, though single readings can be large; an effect the other way counts as inactive or inconclusive. Potency is the fitted concentration of half-maximal effect.

SMILES | CRE-bla Fsk | HEK293 cAMP cs | TSHR ag | ERK AVP block | Tau fil binding
COc1ccccc1NC(=O)CSc1nnc(-c2ccccn2)n1Cc1ccco1 | 10µM* | -8.2% | · | -21.9% | -4.1%
Cc1cc(C)nc(NC(=NCCc2c[nH]c3ccccc23)NC(=O)c2ccco2)n1 | ? | 21.1% | 5.01µM* | -18.3% | 105.5%
CCCn1c(-c2ccc(F)cc2)nc2c(NCCN3CCOCC3)nc(C)nc21 | 8.1% | 11.0% | -1.2% | -22.2% | 4.4%
COCCNC(=O)C(c1ccc(C)o1)N(Cc1ccc(OC)cc1)C(=O)Cn1nnc2ccccc21 (stereo not given) | -6.2% | 2.7% | 2.8% | -1.5% | -4.1%
O=C(Oc1ccccc1)N1CCC2(CC1)CCN(c1ccccn1)CC2 | -2.6% | 12.6µM* | ? | ? | 23.0%
CCc1cccc2nc3c(c([Si](CC)(CC)CC)c12)Cn1c-3cccc1=O | 10µM* | 25.1µM* | ? | -11.1% | 20µM*
O=S(=O)(c1cccs1)N1CN(CC2CCCO2)c2nc3ccccc3nc21 (stereo not given) | ? | 19.5% | 25.1µM* | -12.4% | 3.2%
FC(F)(F)c1ccccc1-c1ccc2ncnc(NCc3cccs3)c2c1 | -3.8% | 10µM* | ? | -25.7% | 15.3%
CCc1ccccc1NS(=O)(=O)c1ccc(SC)cc1 | 13.9% | 14.6% | 25.1µM* | -4.8% | -9.5%
COc1cc2nc(N3CC=[N+](C(=O)c4ccco4)CC3)nc(N)c2cc1OC | 21.3% | -2.3% | -0.9% | -15.2% | 7.1%
O=C(Nc1nc(-c2ccc(Cl)s2)cs1)c1cccs1 | 1.0% | 25.1µM* | ? | 10µM* | -25.4%
O=C(c1ccccc1)n1nc(-c2ccccc2)nc1NCc1ccco1 | ? | 19.4% | 25.1µM* | 6.0% | -20.7%
Nc1nc(C(=O)O)c(N=Nc2ccccc2)c(=O)[nH]1 | 2.2%[7.6 µM] | 16.1%[11.4 µM] | 1.5%[11.4 µM] | -24.5%[11.5 µM] | 5.01µM*
CC(C)=CCC/C(C)=C/CO/N=C1/C[C@@H](O)[C@@H](O)[C@@H]2[C@@H]3C(=O)N([C@@H](C)c4ccccc4)C(=O)[C@H]3CC[C@@H]12 | · | -8.7%[11.4 µM] | -6.1%[11.4 µM] | 13.0%[11.5 µM] | ·
CO[C@H]1COC(=O)C/C=C\[C@H](C)[C@@H](NS(=O)(=O)c2ccc(C)cc2)COC(=O)CCC[C@@H]1C | · | 9.1%[11.4 µM] | 13.4%[11.4 µM] | 4.6%[11.5 µM] | ·
CCCn1c(N2CCN(CC(=O)c3c[nH]c4ccccc34)CC2)nc2c1c(=O)[nH]c(=O)n2C | ? | -2.9% | 3.2% | -23.8% | -4.1%
Cc1cc(C)n(-c2nncc(-c3ccccc3)n2)n1 | 27.1% | -15.5% | -1.7% | -24.7% | 15.8µM*
O=C1[C@H]2[C@H]3[C@H](O)[C@H](O)C/C(=N/OC[C@@H](O)COCc4ccco4)[C@@H]3CC[C@@H]2C(=O)N1Cc1ccccc1 | · | 6.8%[11.4 µM] | -10.2%[11.4 µM] | 15.2%[11.5 µM] | ·
CCOC(=O)c1sc2nc(N3CCOCC3)c3c(c2c1N)CCCC3 | ? | -22.4% | -26.0% | -17.4% | 2.8%
Cc1ccccc1-c1ccc2ncnc(-n3ccnc3)c2c1 | ? | 12.1% | 28.5% | 4.5% | 141.0%
Clc1ccc2nc(-c3ccccc3)[nH]c2c1 | · | · | · | 25.1µM* | ·
CC(C)(SCc1ccccc1)[C@H](N)C(=O)O | 11.2%[7.6 µM] | -1.3%[11.4 µM] | -5.2%[11.4 µM] | -9.5%[11.5 µM] | -1.3%[11.4 µM]
CCC(C)(C)n1nnnc1CN(Cc1cccs1)Cc1cc2cc(OC)ccc2[nH]c1=O | ? | 15.8µM* | ? | -4.8% | 25.8%
CN1/C(=C\C(=O)c2ccco2)C(C)(C)c2ccccc21 | ? | 20µM* | ? | ? | -28.0%
COc1cc2ccccc2cc1C(=O)Nc1ccc(N2CCN(C)CC2)cc1 | ? | -40.2% | ? | ? | 3.16µM*
COc1ccc2cc3c(N)c(C(=O)N4CCCC4)sc3nc2c1 | ? | 1.9% | -15.2% | -19.5% | 20µM*
CC1C(=O)CCC2[C@]1(C)CCC1[C@]2(C)CC[C@@]2(C)C3CC(C)(C)CC[C@]3(C)CC[C@@]12C (stereo not given in full) | · | · | · | 1.5% | ·
